# Measurements: PubChem BioAssay AID2284078 (EPA ToxCast)
# Active and inactive are the calls of the source. How the source made its calls: active means hit-call score of the fitted dose curve at least 0.9, where 1 is the maximum; inactive means score below 0.9.
# Target: human CHK1 (CHEK1) CAMK Kinase, CHEK1 (gene 1111) (UniProt O14757)
# Assay: ERF_TW_ENZ_hCHK1: Eurofins (ERF) Enzymatic Radiometric [10 uM ATP] KinaseProfiler LeadHunter Assay for human CHK1 (CHEK1) CAMK Kinase
# Procedure: ERF_TW_ENZ_hCHK1 is a biochemical, single-readout assay that uses extracted gene-proteins in a cell-free assay. Measurements were taken 0.5 hour after chemical dosing in a 96-well plate. See CHK1 Human CAMK Kinase Enzymatic Radiometric Assay [10 uM ATP], Panlabs.ERF_TW_ENZ_hCHK1 is an assay component calculated from the ERF_TW_ENZ_hCHK1 assay. It is designed to measure enzyme activity using a type of enzyme reporter as detected by scintillation counting with radiometry technology.Data from the assay component ERF_TW_ENZ_hCHK1 was analyzed at the assay endpoint, ERF_TW_ENZ_hCHK1, in the positive analysis fitting direction relative to DMSO as the negative control and baseline of activity. Using a type of enzyme reporter, loss-of-signal activity can be used to understand changes in enzymatic activity as they relate to gene CHEK1. To generalize the intended target to other relatable targets, this assay endpoint is annotated to the kinase intended target family, where the subfamily is serine/threonine kinase.
# CHK1 (h) is incubated with 8 mM MOPS pH 7.0, 0.2 mM EDTA, 200 uM […], 10 mM MgAcetate and [gamma-33P]-ATP (specific activity and concentration as required). The reaction is initiated by the addition of the Mg/ATP mix. After incubation for 40 minutes at room temperature, the reaction is stopped by the addition of phosphoric acid to a concentration of 0.5%. An aliquot of the reaction is then spotted onto a filter and washed four times for 4 minutes in 0.425% phosphoric acid and once in methanol prior to drying and scintillation counting. Test Sample Requirements: Compound should be supplied in 100%DMSO. We require a stock solution at a concentration of at least 50x higher than the Final Assay Concentration of your cpd. A 10mM stock is also acceptable. When ordering fewer than 60 kinase assays, we need 120uL of 50x concentrated stock. For more than 60 assays, we need 420uL of 50xcc stock. Please apply the conversion if you provide 10mM stock solution or compounds in powder form (pre-weighed is required). From 50 cpds supplied as solids, the TAT will be extended.
# human CHK1 (CHEK1) CAMK Kinase, CHEK1 (gene 1111), sequence (O14757 whole entry, looked up): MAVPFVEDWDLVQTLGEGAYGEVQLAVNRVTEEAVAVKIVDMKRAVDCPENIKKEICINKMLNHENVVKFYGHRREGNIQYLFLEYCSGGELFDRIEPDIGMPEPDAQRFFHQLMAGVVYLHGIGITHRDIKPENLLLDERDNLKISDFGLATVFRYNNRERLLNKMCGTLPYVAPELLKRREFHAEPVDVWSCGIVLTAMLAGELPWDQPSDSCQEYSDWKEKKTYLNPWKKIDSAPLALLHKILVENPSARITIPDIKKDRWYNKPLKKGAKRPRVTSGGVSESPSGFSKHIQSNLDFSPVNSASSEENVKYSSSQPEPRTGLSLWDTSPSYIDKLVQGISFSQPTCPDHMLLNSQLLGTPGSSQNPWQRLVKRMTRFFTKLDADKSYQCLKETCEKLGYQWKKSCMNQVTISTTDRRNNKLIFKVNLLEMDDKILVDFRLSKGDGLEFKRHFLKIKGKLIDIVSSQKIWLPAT
Structure (SMILES),AC50,outcome
COc1cc(/C=C/C(=O)CC(=O)/C=C/c2ccc(O)c(OC)c2)ccc1O,2590 nM (active),
COc1cc(CCC(=O)CC(=O)CCc2ccc(O)c(OC)c2)ccc1O,,inactive
O=C(/C=C/c1ccc(O)cc1)CC(=O)/C=C/c1ccc(O)cc1,2950 nM (active),
